# Screen size: about 400,000 compounds; about 13,000 (3.2%) were called active. Inconclusive results (about 18%) are left out. For the sample, actives were picked, then their nearest neighbours and some compounds at random. Values without a mark were called inactive. The call rests on the fitted dose curve; in most records, active means well fitted cell-killing curve with a large enough effect; inconclusive means small, poorly fitted or top-dose-only effect, or effect the other way; inactive means flat fitted curve, though single readings scatter.
# Assay: qHTS assay for MDR1-selective chemotherapeutics: Primary screen using the drug-selected MDR subline cells KB-V1; further: nearly all actives have a fitted effect of over 60% in size
# Details: KB-V1 MDR cells viability, CellTiter-Glo, 72 h; series mostly up to 46.1 µM; activity change, negative = cytotoxicity: at the top concentration
# Procedure, shortened: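 Compound-treated KB-V1 multidrug-resistant cells, 72 h, 37 degrees C; viability by CellTiter-Glo. Fitted qHTS curves give the values.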
# On the % scale 0 is the no-effect control and ±100 the full control effect; potency means the concentration at half of the fitted maximal effect.
Compound,"activity change, negative = cytotoxicity [%]",Potency
CCCC1=Nc2cc(C(=O)NCCN3CCCC3)ccc2Sc2ccccc21,-2.03,
COc1ccccc1CNC(=O)c1ccc(N(C)S(=O)(=O)c2ccc(C)cc2)cc1,-19,
O=c1[nH]c(CN2CCOCC2)nc2cc(Cl)ccc12,-7.03,
O=S(=O)(NCCc1csc(-c2ccccc2)n1)c1cccnc1,-8.15,
CSc1cccc(NC(=O)CSc2ccccc2)c1,-4.26,
O=C(CN1CCN(S(=O)(=O)c2ccc(F)cc2)CC1)NC1CC1,12.1,
Cc1cccc(C(=O)OCC(=O)Nc2sc3c(c2C#N)CCC3)c1,-0.263,
COc1ccccc1N1CCN(Cc2cc(OC)c3c(c2)OCO3)CC1,-7.05,
COc1ccc(CN2C[C@H]3CON(C)[C@H]3C[C@H]2c2ccc(-c3cccc(F)c3)cc2)cc1,0.771,
COC(=O)CN(c1nc(C)c(Cl)c(OC)n1)S(=O)(=O)c1ccc(C)cc1,,13 µM (active)
Cc1cc(C)cc(Nc2ncnc3onc(-c4ccc(F)cc4)c23)c1,-3.6,
COc1ccc(Cl)cc1NC(=O)c1cccc(N2C(=O)C3CC=CCC3C2=O)c1 (stereo not given),3.02,
CC(Sc1nnc(C2CC2)n1C1CC1)C(=O)Nc1ccc(C(N)=O)cc1 (stereo not given),6.16,
CSc1ncnc2c1ncn2CCCNCC1CCCCC1,-20.3,
COc1cccc(N(CC(=O)NC2CCCC2)C(=O)Cn2nnc(-c3ccc(C)cc3)n2)c1,-0.0355,
O=[N+]([O-])c1ccc(CN2CC(N3CCC(c4ccccc4)CC3)CS2(=O)=O)cc1 (stereo not given),-9.02,
COc1ccc(Cl)cc1NC(=O)COc1ccc2c(c1)OCO2,23.4,
COC(=O)c1ccccc1S(=O)(=O)Nc1ccc(OC)cc1,0,
CCc1nc2c(OCC(=O)C(C)(C)C)cccn2c1N(C)C(=O)c1ccccc1F,-2.89,
COc1ccc(NCc2nnc(SCc3ccccc3)n2-c2ccc(OC)cc2)cc1,,8.2 µM (active)
Oc1c(Br)cccc1/C=N/Nc1c(F)c(F)c(F)c(F)c1F,,25.9 µM (active)
OC[C@@H]1O[C@H](n2cnc3c(SCc4ccccc4)ncnc32)[C@H](O)[C@H]1O,0,
O=C(/C=C/[C@H]1O[C@@H](n2cnc3c(NC(=O)c4ccccc4)ncnc32)[C@H](O)[C@@H]1O)NCc1ccccc1,-15.7,
C#CCNC(=O)C[C@@H]1C[C@@]2(C(=O)OCC)CCCC=C2N(Cc2ccco2)C1=O,0,
O=C(Nc1ccc(-c2nnc(-c3ccccc3)o2)cc1)C1CCCO1 (stereo not given),,8.2 µM (active)

Compound,"activity change, negative = cytotoxicity [%]",Potency
CCC1(C)Cc2c(sc3nc4n(c(=O)c23)CCCS4)CO1 (stereo not given),0,
Cc1cc(Nc2ccc(Br)cc2)nc2ccccc12,0,
COc1cccc(CNC(=O)c2cccnc2Sc2ccc(Cl)cc2)c1,18.3,
Cn1c(C(=O)NCCCN2CCN(c3cccc(Cl)c3)CC2)cc2c(=O)n(C)c3ccccc3c21,15.4,
O=C(CSc1oc(-c2ccccc2)nc1S(=O)(=O)c1ccc(Br)cc1)NC1CCCCC1,2.61,
Cc1ccc(S(=O)(=O)N2CCN(C(=O)CCC(=O)NC3CCCc4ccccc43)CC2)cc1 (stereo not given),,23.1 µM (active)
Cc1ccccc1-c1ccc(Nc2ccc(C(=O)N3CCOCC3)cc2)nn1,,14.6 µM (active)
COc1ccc(C(CCN(Cc2ccc(OC)c(OC)c2)C(=O)CCl)c2ccccc2)cc1 (stereo not given),,20.6 µM (active)
CN(C)/C=C/c1c(C#N)c(=O)ncn1Cc1ccccc1,-13.6,
CC(C)(C)OC(=O)N1CCC(c2c(C(=O)N3CCN(c4cccc(Cl)c4)CC3)cnn2-c2cccc(Cl)c2)CC1,-27.3,
CCCC1=Nc2cc(C(=O)NCc3ccco3)ccc2Sc2ccccc21,,4.11 µM (active)
COc1cccc(CN(C)C(=O)CC[C@H]2O[C@@H](n3cnc4c(NC(=O)c5ccccc5)ncnc43)[C@H](O)[C@@H]2O)c1,1.92,
COc1ccc(-c2ccc3ncnc(NCc4cccs4)c3c2)cc1OC,12.9,
Cc1ccc(N2CCN(C(=S)Nc3cc(C)ccn3)CC2)cc1,0,
O=C(c1ccc(Oc2ccc(Cl)cc2)c([N+](=O)[O-])c1)N1CCCC1,,inactive
Cn1c(=O)c2c(nc(SCC(=O)Nc3ccc(F)cc3)n2Cc2ccccc2)n(C)c1=O,12.7,
COc1ccc2c(CNCCc3ccccc3C)c(C(=O)O)n(Cc3ccccc3C)c2c1,3.86,
Cc1cc(Nc2ccc(C(=O)N3CCCCC3)cc2)c2cccc(C)c2n1,-12.8,
CCCCOC(=O)c1ccc(NC(c2ccc(C)cc2)P(=O)(OC)OC)cc1 (stereo not given),-7.03,
CCOC(=O)C1CCN(c2ncnc3c2oc2ccc(Br)cc23)CC1,,20.6 µM (active)
O=C(Nc1cccc(Cc2ccccc2)c1)Nc1ccc2nc([C@@H]3O[C@H](CO)[C@@H](O)[C@H](O)[C@H]3O)[nH]c2c1,-6.5,
COc1cccc(NC(=O)CSc2cc(=O)n(C)c3ccc(Cl)cc23)c1,-14.4,
COc1ccc(C(=O)NNC(=S)NC(=O)c2ccccc2)cc1,-22.6,
CCOc1cccc(-c2nn3c(-c4ccccn4)nnc3s2)c1,,5.17 µM (active)
Cn1c(=O)c2c(nc(NCCc3ccccc3)n2Cc2ccccc2Br)n(C)c1=O,8.3,

# — PubChem BioAssay AID1347076 (National Center for Advancing Translational Sciences (NCATS), 2019)
